Source: PubChem BioAssay (NCATS)
Inconclusive results are not listed. Where a call stands in place of a potency, no number is given. Active and inactive are the calls of the source. Calls come from the whole dose curve; as a rule, active = well fitted inhibition curve with a large enough effect; inconclusive = small, poorly fitted or top-dose-only effect; inactive = no such curve, though single readings can be large or run the other way.

Legend:
[1] = test system: Zika virus NS2B-NS3 protease (unlinked complex); assay: Primary screen GU Rhodamine qHTS for Zika virus inhibitors: Unlinked NS2B-NS3 protease assay (AID 1347159); note: nearly all actives have a fitted effect of over 60% in size
How it was run: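 A qHTS format was used, with compound concentrations ranging up to 114 microM. Each compound was preincubated with 25 nM NS2B-NS3 protease, and the substrate was then added at 1.5 microM. Curves were fitted with a 4-parameter Hill model.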

[2] = test system: Zika virus NS2B-NS3 protease (linked construct); assay: Primary screen NINDS Rhodamine qHTS for Zika virus inhibitors (AID 1347160); note: nearly all actives have a fitted effect of over 55% in size
How it was run: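 Kinetic fluorescence (Ex 480 nm, Em 540 nm) over 15 min with 1.5 microM Rhodamine110 peptide and 25 nM linked protease.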

| SMILES | Potency [1] | Potency [2] |
| --- | --- | --- |
| CC1=C2C[C@@]3(C)C(CCC[C@@H]3C)C(O)C2OC1=O (some centres undefined) | inactive | inactive |
| CC(=O)OC1CC2(C)C(CCC(C)C23Cc2c(O)cc(CO)c(C=O)c2O3)C(C)(C)C1O (centres undefined) | inactive | inactive |
| COc1cc2ncnc(Nc3ccc(O)c(Br)c3)c2cc1OC | inactive | inactive |
| O=C(NCCO)c1cccc(-c2cc(Nc3ccc(OC(F)(F)F)cc3)ncn2)c1 | inactive | inactive |
| C#CCNCc1cc2cc(OCc3ccccc3)ccc2[nH]1 | inactive | inactive |
| C=CC(=O)Nc1cccc(Nc2nc(Nc3ccc(OCCOC)cc3)ncc2F)c1 | inactive | inactive |
| N#CSc1cc(SC#N)c(N)nc1N | inactive | inactive |
| COc1ccc(N2CCN(C(=O)c3cc4c(s3)-c3ccccc3S(=O)(=O)C4)CC2)cc1 | inactive | inactive |
| C[C@@H]1O[C@@H](O[C@H]2[C@H](O[C@H]3CC[C@@]4(C)C(CC[C@]5(C)C4C=C[C@]46OC[C@@]7(CCC(C)(C)C[C@H]74)[C@@H](O[C@@H]4O[C@@H](C)[C@H](O)[C@@H](O)[C@H]4O)C[C@]65C)[C@]3(C)CO)O[C@H](CO)[C@@H](O)[C@@H]2O[C@@H]2O[C@H](CO)[C@@H](O)[C@H](O)[C@H]2O)[C@H](O)[C@H](O)[C@H]1O (some centres undefined) | inactive | inactive |
| CN1CCC(c2cn(C)c3ccc(OS(=O)(=O)c4c(F)cccc4F)cc23)CC1 | inactive | inactive |
| COC(=O)CC(O)CC(O)/C=C/c1c(C)ccc2c1C(OC(C)=O)CC(C)C2 (centres undefined) | inactive | inactive |
| CC(=O)NC(C(=O)O[C@H]1CCC(C)(C)[C@@H]2CC=C3C(=O)OCC3(O)[C@@]12C)C(C)C (some centres undefined) | inactive | inactive |
| CC(C)n1c(=O)c(C(=O)NC2CC3CCC(C2)N3C[C@@H](O)CN(C)S(C)(=O)=O)cc2ccccc21 (some centres undefined) | inactive | inactive |
| COCCCNC(=O)c1ccc(Cn2c(=O)c3ccccc3n(Cc3ccc(C(C)C)cc3)c2=O)cc1 | inactive | inactive |
| CCC[C@H](N[C@H]1CCc2cc(F)cc(F)c2C1)C(=O)Nc1cn(C(C)(C)CNCC(C)(C)C)cn1 | inactive | inactive |
| COc1c2c(c(C)c3c1C(=O)OC3)O[C@@]1(C)C[C@@H](OC(C)=O)[C@]34O[C@](OC)(CC[C@]3(C)[C@H]1C2)OC4(C)C | inactive | inactive |

| SMILES | Potency [1] | Potency [2] |
| --- | --- | --- |
| COC(=O)c1ccc(N2CCN(C)CC2)c(NC(=O)c2cccc(OC)c2)c1 | inactive | inactive |
| CN1CCN(C2CCN(C(=O)Nc3cc(Oc4ccc(NC(=O)C5(C(=O)Nc6ccc(F)cc6)CC5)c(F)c4)ccn3)CC2)CC1 | inactive | inactive |
| COCC(c1ccc(C(F)(F)F)cc1)N1CCN(C2(C)CCN(C(=O)c3c(C)ncnc3C)CC2)CC1C (centres undefined) | inactive | inactive |
| COc1ccc(CCCN2CCC(COC(c3ccccc3)c3ccccc3)CC2)cc1 | inactive | inactive |
| C=C1CC[C@@H]2[C@](C)(CO)[C@H](O)CC[C@@]2(C)[C@@H]1CC(O)C1=CCOC1=O (some centres undefined) | inactive | inactive |
| CC(C)(C)c1ccc(C(=O)Nc2cn3cc(-n4ccnc4)ccc3n2)cc1 | inactive | inactive |
| CCCCNc1ncc(-c2ccc(CN3CCOCC3)cn2)c(NC2CCC(O)CC2)n1 (centres undefined) | inactive | inactive |
| Cn1cc(-c2ccc3c(c2)CCN3C(=O)Cc2cccc(C(F)(F)F)c2)c2c(N)ncnc21 | inactive | inactive |
| Nc1ncnc2c1c(-c1ccc(Cl)cc1)nn2-c1cccc(-c2cnnn2Cc2cccc(-c3ccccc3)c2)c1 | inactive | inactive |
| CNc1cc2[nH]c(=O)n(-c3ccc(NC(=O)NS(=O)(=O)c4ccc(Cl)s4)cc3)c(=O)c2cc1F | inactive | inactive |
| COc1cc2nc(C3CC3)nc(N3CCN(c4ccccc4OC)CC3)c2cc1OC | inactive | inactive |
| CN(C)S(=O)(=O)c1ccc(NC(=S)N2CCC(C(O)(c3ccccc3)c3ccccc3)CC2)cc1 | inactive | inactive |
| COC(=O)C(Cc1ccc(OCCn2c(=O)sc3cc(C(=O)c4ccccc4)ccc32)cc1)C(=O)OC | inactive | inactive |
| Cc1cc(-c2nc3cc(F)ccc3s2)ccc1NC(=O)[C@@H](N)CCCCN | inactive | inactive |
| CC(C)C[C@@H]1NC(=O)[C@@H]2C[C@@]34C[C@@H]5[C@@]6(C)CCCC(C)(C)C6CC[C@@]5(C)N(c5ccccc53)[C@H]4N2C1=O (some centres undefined) | inactive | inactive |
| Fc1ccc(-c2nc(C3CCNCC3)sc2-c2ccnc(NC3CC3)n2)cc1 | inactive | inactive |
